PubChem BioAssay AID1159580 (chemical genetic matrix, 2015)
Several values for one entry are separate records, joined by “and”; a condition that tells them apart may be missing. Equal entries are not always repeated. The whole screen tested about 5,500 compounds, of which about 2,000 (36%) were called active. About 18% were inconclusive and are not listed. Rule as the data show it: active = normalized growth mostly below about 0.91 (no sharp cut-off); inconclusive = no clear call, values can overlap the other calls; inactive = mostly above about 0.92. This is one part of the list.

Test: chemical genetic growth profiling, strain panel (AID 1159580);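 also: tested at 20 µM; growth read once vehicle control cultures reached saturation at 30 °C; 1 = growth at the plate median or of vehicle wells; lower values mean less growth of the strain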
Details: S. cerevisiae deletion strains, growth OD

Measured: normalized growth

CC[C@@H](C(=O)[C@@H](C)[C@@H](O)[C@H](C)[C@@H]1O[C@@H]([C@@H](CC)C(=O)O)CC[C@@H]1C)[C@H]1OC2(C=C[C@@H](O)[C@]3(CC[C@@](C)([C@H]4CC[C@](O)(CC)[C@H](C)O4)O3)O2)[C@H](C)C[C@@H]1C (some centres undefined)
0.819 (inactive) and 0.137 (active): locus YJL095W, strain BCK1, stronger effect = lower value
0.934 (inactive) and 0.145 (active): locus YHR030C, strain SLT2, stronger effect = lower value
active: locus YAL021C, strain ccr4, stronger effect = lower value 0.721 | locus YAL026C, strain drs2, stronger effect = lower value 0.14 | locus YAL030W, strain snc1, stronger effect = lower value 0.906 | locus YBL061C, strain skt5, stronger effect = lower value 0.846 | locus YBR009C, strain hhf1, stronger effect = lower value 0.833 | locus YBR021W, strain FUR4, stronger effect = lower value 0.753 | locus YBR023C, strain chs3, stronger effect = lower value 0.839 | locus YBR171W, strain sec66, stronger effect = lower value 0.887 | locus YBR231C, strain swc5, stronger effect = lower value 0.789 | locus YCL011C, strain gbp2, stronger effect = lower value 0.867 | locus YCL016C, strain dcc1, stronger effect = lower value 0.85 | locus YCL069W, strain vba3, stronger effect = lower value 0.892 | locus YCR088W, strain abp1, stronger effect = lower value 0.877 | locus YDL134C, strain PPH21, stronger effect = lower value 0.871 | locus YDL192W, strain arf1, stronger effect = lower value 0.136 | locus YDR069C, strain doa4, stronger effect = lower value 0.872 | locus YDR101C, strain arx1, stronger effect = lower value 0.891 | locus YDR162C, strain NBP2, stronger effect = lower value 0.69 | locus YDR297W, strain sur2, stronger effect = lower value 0.919 | locus YDR318W, strain mcm21, stronger effect = lower value 0.825 | locus YDR388W, stronger effect = lower value 0.668 | locus YDR502C, strain sam2, stronger effect = lower value 0.847 | locus YEL003W, strain gim4, stronger effect = lower value 0.885 | locus YEL037C, strain rad23, stronger effect = lower value 0.901 | locus YFR010W, strain ubp6, stronger effect = lower value 0.84 | locus YGL078C, strain dbp3, stronger effect = lower value 0.917 | locus YGL086W, strain mad1, stronger effect = lower value 0.863 | locus YGL167C, strain pmr1, stronger effect = lower value 0.744 | locus YGL248W, strain PDE1, stronger effect = lower value 0.878 | locus YGL253W, strain hxk2, stronger effect = lower value 0.816 | locus YHR079C, strain IRE1 (second series), stronger effect = lower value 0.837 | locus YHR079C, strain IRE1, stronger effect = lower value 0.164 | locus YHR094C, strain hxt1, stronger effect = lower value 0.877 | locus YHR142W, strain chs7, stronger effect = lower value 0.836 | locus YHR200W, strain rpn10, stronger effect = lower value 0.908 | locus YIL125W, strain kgd1, stronger effect = lower value 0.785 | locus YIR030C, strain dcg1, stronger effect = lower value 0.892 | locus YJL092W, strain hpr5, stronger effect = lower value 0.903 | locus YJL095W, strain BCK1 (second series), stronger effect = lower value 0.875 | locus YJL129C, strain trk1, stronger effect = lower value 0.707 | locus YJL154C, strain vps35, stronger effect = lower value 0.821 | locus YJL164C, strain tpk1, stronger effect = lower value 0.883 | locus YJL168C, strain set2, stronger effect = lower value 0.873
inactive: locus YAL013W, strain DEP1, stronger effect = lower value 1.02 | locus YBR229C, strain ROT2, stronger effect = lower value 0.932 | locus YBR279W, strain paf1, stronger effect = lower value 0.94 | locus YCL029C, strain bik1, stronger effect = lower value 0.911 | locus YCL061C, strain MRC1, stronger effect = lower value 0.923 | locus YDL005C, strain med2, stronger effect = lower value 0.97 | locus YDL035C, strain GPR1, stronger effect = lower value 0.876 | locus YDL040C, strain nat1, stronger effect = lower value 0.944 | locus YDL074C, strain BRE1, stronger effect = lower value 0.963 | locus YDL101C, strain DUN1, stronger effect = lower value 0.943 | locus YDL185W, strain tfp1, stronger effect = lower value 0.988 | locus YDR001C, strain nth1, stronger effect = lower value 0.929 | locus YDR137W, strain rgp1, stronger effect = lower value 0.974 | locus YDR159W, strain sac3, stronger effect = lower value 0.941 | locus YDR195W, strain ref2 1.01 | locus YDR334W, strain swr1, stronger effect = lower value 0.98 | locus YDR335W, strain msn5, stronger effect = lower value 0.927 | locus YDR392W, strain spt3, stronger effect = lower value 1.09 | locus YEL061C, strain CIN8 (second series), stronger effect = lower value 0.948 | locus YEL061C, strain CIN8, stronger effect = lower value 0.982 | locus YER015W, strain faa2, stronger effect = lower value 0.979 | locus YER016W, strain bim1, stronger effect = lower value 0.95 | locus YER110C, stronger effect = lower value 1.01 | locus YER111C, strain swi4, stronger effect = lower value 0.96 | locus YER155C, strain BEM2 (second series), stronger effect = lower value 1.03 | locus YER155C, strain BEM2, stronger effect = lower value 1.03 | locus YER167W, strain BCK2, stronger effect = lower value 0.914 | locus YGL173C, strain kem1, stronger effect = lower value 0.917 | locus YGL227W, strain vid30, stronger effect = lower value 0.943 | locus YGL240W, strain doc1, stronger effect = lower value 1 | locus YGR078C, strain PAC10, stronger effect = lower value 0.986 | locus YGR135W, strain pre9, stronger effect = lower value 0.932 | locus YGR252W, strain gcn5, stronger effect = lower value 0.923 | locus YHR013C, strain ard1, stronger effect = lower value 1.07 | locus YHR027C, strain rpn1, stronger effect = lower value 0.958 | locus YHR129C, strain ARP1, stronger effect = lower value 0.932 | locus YIL066C, strain RNR3, stronger effect = lower value 0.934 | locus YIL073C, strain SPO22, stronger effect = lower value 0.88 | locus YJL115W, strain asf1, stronger effect = lower value 0.985 | locus YJL134W, strain LCB3, stronger effect = lower value 0.949 | locus YJL166W, strain qcr8, stronger effect = lower value 0.926 | locus YJL187C, strain SWE1 (second series), stronger effect = lower value 0.916 | locus YJL187C, strain SWE1, stronger effect = lower value 0.935 | locus YJR043C, strain POL32, stronger effect = lower value 0.968
